Many of the other results were omitted from the sample, so hits are more common in it than they were.
KDM5B inh: blocks human KDM5B histone demethylase activity. Q9UGL1. KDM5B demethylase, FDH-coupled NADH fluorescence (FDH is formaldehyde dehydrogenase). Potency, µM (series often up to 57.7 µM), most hits filed as inhibitors. 220,000 compounds, 2.6% hits. AID 1347165; active = well fitted inhibition curve with a large enough effect; also: nearly all actives have a fitted effect of over 70% in size
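Here, H3K4me3 peptide (12.5 µM in substrate mix) is demethylated by KDM5BΔAP, 200 nM final, after 10 min compound exposure. Formaldehyde product is coupled through FDH (0.25 U/mL in mix) to NADH fluorescence; 30-min ΔRFU feeds dose-response curves.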
A number is an active result; . = inactive.

SMILES	KDM5B inh
COc1ccc(-c2nc(CN3CCS(=O)(=O)CC3)c(C)o2)c(OC)c1C	.
CN1CC(=O)N(c2ccc(Cl)cc2)Cc2c1ncnc2N1CCOCC1	.
COc1ccc(Cl)cc1C(=O)N(C)C1CCc2nn(C)c(=O)n2CC1 (centres undefined)	.
COc1ccc(CCc2nc3nccc(-c4ccc(OC)cc4)n3n2)cc1	25µM
COc1ccc(Cc2nc3nccc(-c4cc(OC)c(OC)c(OC)c4)n3n2)cc1	14.1µM
Cn1ccc(NC(=O)C2(C)CCCc3cnc(Nc4ccccc4)nc32)n1 (centres undefined)	.
O=C(N1C[C@H]2CC[C@H]1C2)C1(Oc2ccc(Cl)cc2)CCNCC1	.
COc1ccc(C(=O)Nc2ccc3n(c2=O)C[C@H]2C[C@@H]3CN(C(=O)CCCC(=O)O)C2)cc1	.
COc1ccc(OCCNC(=O)Cc2n[nH]c(=O)c3ccccc23)cc1	.
CCOC(=O)N1CCc2c(sc3c2c(=O)n(-c2ccc(CC)cc2)c(=O)n3CC(=O)c2ccc(F)cc2)C1	.
COc1ccc(CNC(=O)c2ccc(-c3nc(CSc4ccc(C)cc4)c(C)o3)cc2)cc1OC	.
Cc1ccccc1-c1cc(C(=O)NCCc2cnc[nH]2)c2c(c1)N(C)CCO2	35.5µM
Cc1cc(C(=O)Nc2nnc(C3CC3)s2)c2ccccc2n1	.
CSc1ccc(Nc2ncncc2-c2nc(-c3ccccc3)no2)cc1	.
Cc1ccc(C(=O)N2CCc3nc(C(C)C)nc(-c4ccc(Cl)cc4)c3CC2)cc1	.
Cc1nnc(-c2cc(-c3cccc(O)c3)ccn2)n1-c1ccccc1	.
CC(C)c1nc(N2CCCCCC2)ncc1C(=O)O	28µM
COc1cc(OC)c(NC(=O)c2c3c(nc4ccccc24)C(=O)N(C2CCCCC2)C3)cc1Cl	.
Cc1noc(Cn2c(=O)c3ccccc3n(CC(=O)Nc3ccc(Cl)cc3)c2=O)n1	.
COc1cccc(-c2nc(N3CCOCC3)cc3c2CN(C)C3=O)c1	35µM
O=C(CCNS(=O)(=O)c1ccc(Cl)cc1)N1CCCCCC1	.
CSc1ccccc1-c1nc(C2CCOC2)no1 (centres undefined)	28µM
C/C(CC(=O)Nc1ccc2c(c1)OCCO2)=N\NC(=O)COc1ccc(C)cc1	.
CCCc1cc(C(=O)N[C@H]2CCOC[C@H]2C2CCOCC2)cs1	.
Cc1ccc(-c2ccc3nnc(CNC(=O)c4ccccc4)n3n2)cc1C	28µM
SMILES	KDM5B inh
Cc1nc2c(c(-c3ccc(O)cc3)n1)CN(CC1CC1)CC2	.
COc1ccc(CN2C(=O)O[C@@H]3CN(c4nc(C)cc(C)n4)C[C@@H]32)cc1OC	.
COc1ccc(CN2CCN(C(=O)Nc3cccc(Cl)c3)CC2)c(OC)c1OC	.
CCn1c(=S)[nH]c2cc(Cl)ccc21	.
O=C(Nc1cccc2ccccc12)O[C@@H]1CO[C@H]2[C@@H]1OC[C@@H]2NC(=O)N1CCOCC1	.
COCCC1(C(=O)O)CCN(c2ccnc3c(C(F)(F)F)cccc23)CC1	.
FC(F)(F)c1ccnc(N2CCC(OCc3cccnc3)CC2)n1	.
CC(C)c1nnc2c(=O)n(CC(=O)Nc3ccccc3C(F)(F)F)c3ccccc3n12	.
CN(C)CCN(C)C(=O)c1ccc2c(c1)NC(C)(CCCCc1ccccc1)CO2 (centres undefined)	.
COc1cccc(-c2ccccc2NC(=O)C2CCN(CC(=O)O)CC2)c1	.
CC(C)c1ccc(CNC(=O)c2cc3c(s2)CCCC3)cc1	.
Cc1ccc(NC(=O)C2CCN(S(=O)(=O)c3c(C)noc3/C=C/c3cccs3)CC2)cc1F	.
Cc1ccc(NC(=O)Cn2c(N3CCc4ccccc4C3)nc(C)cc2=O)c(C)c1	.
CCN(CC)CCNc1nc2c(c(=O)[nH]c(=O)n2C)n1CC(O)COc1cccc(C)c1 (centres undefined)	.
CCCCOc1ccc(NC(=O)C(C)Oc2ccccc2OC)c2cccnc12 (centres undefined)	.
CCOc1nccnc1NC1CCN(C(=O)NC)CC1	28µM
Fc1cnc(N2CCCC(OCc3cccnc3)C2)nc1N1CCOCC1 (centres undefined)	28µM
COc1ccccc1-c1nc2nccc(-c3ccncc3)n2n1	.
CC(O)c1cc2n(n1)CCN(C(=O)c1nc3ccccc3n(C)c1=O)C2 (centres undefined)	25µM
N#C/C(=C/c1cccc(Oc2ccccc2)c1)C(N)=O	.
Cn1nccc1C(=O)N1CCN(C(=O)N2CC3CC(C2)[C@H]2CCCC(=O)N2C3)CC1 (some centres undefined)	.
Cc1cccc(C(=O)Nc2ccc(C(=O)Nc3ccc(O)cc3)cc2)c1	.
Cc1ccc2nc(CO[C@H]3CN(Cc4cnn(C)c4)C[C@H]3F)[nH]c2c1	.
Cn1ncc(N2CCC(CNC(=O)c3cccc(CO)n3)C2)cc1=O (centres undefined)	.
O=C(Nc1ccccc1)C1(CCO)CCN(Cc2ccccc2)C1 (centres undefined)	.
SMILES	KDM5B inh
CN1CC(=O)N(c2ccccc2)Cc2c1ncnc2N1CCOCC1	.
CC(NC(=O)C1CCN(c2cc(C(F)(F)F)ncn2)CC1)c1ccc(F)cc1 (centres undefined)	.
COc1ccc(C(=O)N2CC[C@@H](CC(=O)O)[C@@H](CCN3CCC(C(N)=O)CC3)C2)cc1	.
COCCOc1ccc(C(=O)N[C@@H]2CN(C(=O)Nc3ccccc3C(=O)OC)CCC[C@H]2O)cc1	.
CCNC(=O)[C@@H]1C[C@H](NC(=O)c2ccco2)CN1C(=O)Cc1nonc1C	.
Cc1cccc(C)c1NC(=O)CN(C)C(=O)CNC(=O)c1ccc2c(c1)OCO2	.
COc1ccc(S(=O)(=O)N2CCCCC2)cc1NC(=O)Cc1cccs1	.
COc1ccc(-c2ccnc3nc(-c4ccccc4OC)nn23)cc1OC	28µM
COc1ccc(NC(=O)O[C@@H]2CO[C@H]3[C@@H]2OC[C@@H]3NS(=O)(=O)c2ccc(NC(C)=O)cc2)cc1	.
Cc1ccc(NC(=O)c2cc(=O)c3cc(C)cc(C)c3o2)cc1	.
CN(C)C(=O)N1CCCC(CCc2c(F)cccc2F)C1 (centres undefined)	.
O=C([C@@H]1Cc2nc[nH]c2CN1Cc1ccc(C(F)(F)F)cc1)N1CCOCC1	.
Cc1ccc(-c2nc(C3CC(=O)N(c4ccc(F)c(Cl)c4)C3)no2)cc1C (centres undefined)	.
Cc1[nH]ncc1Cl	.
Cc1cccc(NC(=O)C(=O)NCC(c2ccc3c(c2)OCO3)N2CCN(C)CC2)c1C (centres undefined)	.
CC12CN3CC(C)(CN(C1)C3c1ccc3c(c1)OCO3)C2O (centres undefined)	.
COc1cc2c(cc1OC)C(C[C@H]1CN(C(=O)c3ccccc3)CC[C@H]1CC(=O)O)=NCC2	.

Screening data as filed in PubChem BioAssay.
